Compound activity as filed in PubChem.
In the library only some 3.9% were active in any assay of this set; here they are far more common.
ATXN viability: Viability Counterscreen for Primary qHTS for Inhibitors of ATXN expression; Potency, µM (highest dose often 56.7 µM), hits mostly cytotoxic; S2 cells (HEK-293 line with an ATXN2-luciferase reporter) viability, CellTiter-Fluor protease fluorescence, 24 h; 400,000 tested, 0.49% active; further: nearly all actives have a fitted effect of over 40% in size
HT1080NT lethal: qHTS for induction of synthetic lethality in tumor cells producing 2HG: qHTS for the HT-1080-NT fibrosarcoma cell line | HT-1080-NT fibrosarcoma viability, CellTiter-Glo ATP luminescence, 48 h | 360,000 tested, 1.6% active | AID 686970, 2013 | Potency, µM (highest dose often 46.1 µM), for inactives: at the top dose activity, negative = less viability, usual class: cytotoxic;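 further: NT is the 2HG producing partner of a matched IDH1 knockdown line; 0% = DMSO-treated cells and -100% = media-only wells without cells; nearly all actives have a fitted effect of over 55% in size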
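Read-out is CellTiter-Glo luminescence after 10 minutes at room temperature, following 48 hours' compound treatment of HT-1080-NT cells (750 cells/well, RPMI, 5% FBS, 37 degrees C).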
TGFb inhibitor: qHTS for Inhibitors of TGF-b | HepG2 CAGA-GFP TGF-b/SMAD3 reporter, GFP fluorescence, 18 h; TGF-beta stimulated, 500 pg/mL final | Potency, µM (top dose mostly 46.1 µM), without a hit: at the top dose activity, negative = inhibition, actives largely listed as inhibitors | 410,000 tested, 1.2% active; further: on the % scale 0 is the no-effect control and ±100 the full control effect; nearly all actives have a fitted effect of over 65% in size
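HEPG2 CAGA-GFP cells (1000/well, DMEM with 1% FBS) were pre-incubated 2 h at 37 degrees C, given compound by pin tool, then stimulated with TGF-beta at 500 pg/mL final for 18 h before per-cell GFP fluorescence imaging.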
HepG2 viability: qHTS for Inhibitors of TGF-b: Cytotox Counterscreen; HepG2 CAGA-GFP viability, ATP luminescence, 18 h; Potency, µM (highest dose often 46.1 µM), without a hit: at the highest dose activity change, negative = cytotoxicity, usual class: cytotoxic; 410,000 tested, 0.76% active
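HepG2 CAGA-GFP cells (1000/well, DMEM with 1% FBS) received compound, then TGF-beta at 500 pg/mL final, and were incubated 18 hours at 37 degrees C. Viability was read by CellTiter-Glo luminescence. Media-only wells were set as complete cell-killing and DMSO as no toxicity.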
ATXN2 expr inh: Primary qHTS for Inhibitors of ATXN expression. HEK-293 ATXN2-luciferase reporter, luminescence, 24 h. 360,000 tested, 0.72% active. Potency, µM (titrated, usually from 57 µM), inactives show at the top dose activity change, negative = inhibition, actives largely listed as inhibitors; further: on the % scale 0 is the no-effect control and ±100 the full control effect; nearly all actives have a fitted effect of over 55% in size
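ATXN2-luciferase reporter cells (luciferase flanked by upstream and downstream ATXN2 gene portions) were treated 24 h at 37 °C with compounds at up to 57 uM. SteadyGlo luminescence gave expression; GF-AFC fluorescence gave viability.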
HT1080 IDH1KD tx: qHTS for induction of synthetic lethality in tumor cells producing 2HG: qHTS for the HT-1080-IDH1KD cell line; 360,000 tested, 2% active; Potency, µM (highest dose often 46.1 µM), for inactives: at the top dose activity, negative = toxicity, actives largely listed as cytotoxic; HT-1080 IDH1 knockdown viability, ATP luminescence, 48 h;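 further: 0% = DMSO wells and -100% = cell-free medium wells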
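In this qHTS, HT-1080 cells depleted of IDH1 are exposed for 48 h at 37 °C to compound titrations. Toxicity is scored from CellTiter-Glo luminescence, with DMSO as full viability and medium alone as none.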
Numbers without * were called inactive. The call rests on the fitted dose curve; in most records, active means well fitted curve in the direction sought with a large enough effect; inconclusive means small, poorly fitted or top-dose-only effect, or another doubt; inactive means no such curve, though single readings can be large; an effect the other way counts as inactive or inconclusive. Potency means the concentration at half of the fitted maximal effect.

`COCCn1c(C)cc(C(=O)CSc2nnc(C)s2)c1C` gave ATXN viability inactive, HT1080NT lethal -12%, TGFb inhibitor 12%, HepG2 viability -4%, ATXN2 expr inh 5µM* and HT1080 IDH1KD tx -17%.
`Cc1ccc(S(=O)(=O)N2CCCc3cc(NS(=O)(=O)c4ccc(F)cc4)ccc32)cc1` gave TGFb inhibitor inconclusive, HepG2 viability -34% and ATXN2 expr inh inconclusive.
For Cc1ccc(Cl)cc1N(C)C(=O)c1cc2c(Cl)nc3ccccc3c2s1 the results were ATXN viability inactive, TGFb inhibitor inconclusive, HepG2 viability -4% and ATXN2 expr inh 3%.
For CCCCC1CC2=C(C(=O)OC(C)(C)O2)C(c2cccc3ccccc23)O1 (configuration not stated) the results were ATXN viability inactive, HT1080NT lethal inconclusive, TGFb inhibitor inconclusive, HepG2 viability -46%, ATXN2 expr inh -8% and HT1080 IDH1KD tx inconclusive.
`CCc1cccc2c(C(=O)C(NC(C)CC)c3ccccc3)c[nH]c12` (configuration not stated) gave ATXN viability inconclusive, HT1080NT lethal 21µM*, TGFb inhibitor inconclusive, HepG2 viability -41%, ATXN2 expr inh -14% and HT1080 IDH1KD tx inconclusive.
Screening Cc1[nH]nc2c1C(c1cc(Br)cs1)C(C#N)=C(N)O2 (configuration not stated) returned ATXN viability inactive, HT1080NT lethal inconclusive, TGFb inhibitor 10µM*, HepG2 viability -65%, ATXN2 expr inh -39% and HT1080 IDH1KD tx inconclusive.
COc1ccc(CCNC(=O)CCCn2nc(C)c3sc4ccccc4c3c2=O)c(OC)c1 was read as TGFb inhibitor 14% and HepG2 viability 0%.
`CCOC(=O)c1ccc(N2C(=O)c3n[nH]c(-c4ccco4)c3C2c2ccccc2OC)cc1` (configuration not stated) gave ATXN viability inconclusive, TGFb inhibitor inconclusive, HepG2 viability 5µM* and ATXN2 expr inh inconclusive.
`CCC(C)[C@H](N)C(=O)N[C@H]1CCC2C3CC=C4C[C@@H](O)CC[C@]4(C)C3CC[C@@]21C` (some centres not stated) gave ATXN viability inconclusive, HT1080NT lethal inconclusive, TGFb inhibitor inconclusive, HepG2 viability 16µM* and HT1080 IDH1KD tx inconclusive.
`COCCNc1nc(NCCNC(C)=O)c2sc(-c3ccccc3)cc2n1` gave ATXN viability inactive, HT1080NT lethal inconclusive, TGFb inhibitor -31%, HepG2 viability -36%, ATXN2 expr inh -9% and HT1080 IDH1KD tx inconclusive.
`CCOC(=O)c1ccc(N2C(=O)c3n[nH]c(-c4cccs4)c3C2c2ccc(O)c(OC)c2)cc1` (configuration not stated) gave ATXN viability inconclusive, TGFb inhibitor inconclusive, HepG2 viability -51% and ATXN2 expr inh inconclusive.
Cc1ccc(CN(C(=O)COc2ccc(C(C)(C)C)cc2)C2CCS(=O)(=O)C2)o1 (configuration not stated) was read as HepG2 viability -15%.
Screening COc1ccc2sc(-c3ccccc3OC)c(-c3ccc(SC)cc3)c2c1 returned ATXN viability inactive, HT1080NT lethal 9%, ATXN2 expr inh 16% and HT1080 IDH1KD tx -6%.
For COc1ccc(/C=N/N(Cc2ccccc2)c2ccccc2)cc1O the results were ATXN viability inactive, HT1080NT lethal 15µM*, TGFb inhibitor inconclusive, HepG2 viability -39%, ATXN2 expr inh 14% and HT1080 IDH1KD tx 23µM*.
`COc1cc(CNCc2ccccn2)ccc1OCc1ccc(Cl)c(Cl)c1` gave ATXN viability inactive, HT1080NT lethal inconclusive, TGFb inhibitor -10%, HepG2 viability -28%, ATXN2 expr inh 6% and HT1080 IDH1KD tx inconclusive.
